Experimental data: PubChem BioAssay AID485317 (Broad Institute, 2010)
Screen size: about 290,000 compounds; about 11,000 (3.8%) were called active. Only a selection was taken, and actives are over-represented in it overall. A number with no mark means an inactive call.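 The calls were made as follows: active = mean replicate inhibition above about 79%, with every replicate also reaching it (limit read from the data); inconclusive = only one of the two criteria met; inactive = mean below limit and not every replicate reaching it.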

Target: FAD-linked sulfhydryl oxidase ALR (Homo sapiens) (UniProt P55789)
Sequence (P55789 whole entry, looked up): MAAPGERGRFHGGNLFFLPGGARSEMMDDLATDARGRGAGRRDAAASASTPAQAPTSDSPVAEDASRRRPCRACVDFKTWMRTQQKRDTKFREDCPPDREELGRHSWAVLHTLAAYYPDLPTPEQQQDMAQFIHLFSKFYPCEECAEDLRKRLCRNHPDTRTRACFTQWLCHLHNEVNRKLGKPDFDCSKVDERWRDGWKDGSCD
Assay: inhibitors of human ALR sulfhydryl oxidase, primary screen, biochemical, H2O2 detection, HRP-luminol luminescence, single point (AID 485317)
Settings: purified ALR, DTT oxidation, active compounds read high, concentration not given here

SMILES	inhibition
CC(OC(=O)/C=C/c1ccccc1)C(=O)Nc1ccc(C(N)=O)cc1 (stereo unspecified)	-4.35%
COc1cccc(C(O)Cc2nc3ccccc3n2C)c1OC (stereo unspecified)	2.27%
O=C(c1ccc(Cl)s1)N(Cc1nnc(-c2ccccc2Cl)o1)C1CC1	-3.36%
COc1ccccc1C1C2=C(COC2=O)Nc2cc3c(cc21)OCO3 (stereo unspecified)	97.9% (active)
COc1ccccc1N1CCN(C(=O)c2c(-c3c(Cl)cccc3Cl)noc2C)CC1	15.3%
O=C(CN1CCC(O)(c2ccccc2)CC1)Nc1ccc2c(c1)OCCO2	-15.8%
COC(=O)C(CC(=O)Nc1cc(C)ccc1C)Nc1ccccc1OC (stereo unspecified)	98.4% (active)
CC(=O)c1c(C)[nH]c(C(=O)N2CCN(S(=O)(=O)c3ccc(F)c(F)c3)CC2)c1C	-0.525%
S=C(NCc1ccco1)NCc1ccccc1Cl	-9.19%
Cc1ccc(Nc2ccccc2N)cc1	85.9% (active)
COc1ccc(Cl)cc1NC(=O)CN(C)C(=O)c1ccc2n[nH]nc2c1	2.11%
CCOC(=O)c1[nH]c2ccc(OC)cc2c1NC(=O)CCN1CCN(Cc2ccccc2)CC1	24.1%
O=C(NCCC1CCCCN1S(=O)(=O)c1ccccc1)C(=O)NCC1CCCO1 (stereo unspecified)	-4.14%
Cc1ccc(S(=O)(=O)N2CCCCC2)cc1C(=O)N(C)CC(=O)Nc1cccc(F)c1	-10.8%
COCCNC(=O)c1ccc(-n2c(SCc3cccnc3)nc3ccccc3c2=O)cc1	-2.07%
O=C(NCCc1ccc(F)cc1)c1ccc2nccnc2c1	-6.27%
COc1ccc(NC(=O)C2CCC(CNc3c(N4CCCCC4)c(=O)c3=O)CC2)c(OC)c1 (stereo unspecified)	-10.1%
COc1cc(/C=N/NC(=O)CCc2n[nH]c(=O)[nH]c2=O)ccc1O	99.3% (active)
O=C(c1n[nH]c2c1CCC2)N1CCCC(Nc2cccc(F)c2)C1 (stereo unspecified)	99.1% (active)
O=C(NN=Cc1ccc(N2CCOCC2)cc1)c1cc2ccccc2cc1O	11.6%
COc1ccc(NC(=O)CSc2nc3ccccc3c(=O)n2C)cc1	-13.7%
CC(C)c1ccc(NC2CCCN(C(=O)c3ccncc3)C2)cc1 (stereo unspecified)	53.9%
COc1cc2c(-c3ccc4c(c3)OCO4)c(-c3ccsc3)oc(=O)c2cc1OC	0.568%

SMILES	inhibition
O=C(CNC(=O)C12CC3CC(CC(C3)C1)C2)OCC(=O)N1CCCCC1	-2.51%
COC(=O)c1c(NC(=O)c2cccs2)sc2c1CCCC2	-1.37%
S=c1[nH]nc(-c2ccco2)n1/N=C/c1ccccc1	94.9% (active)
COc1ccc(-c2cc(C(=O)N(C)Cc3ccc(OC)c(OC)c3OC)c3ccccc3n2)cc1OC	0.485%
CCOc1ccc(NC(=O)CSc2nc3ccccc3c(=O)n2Cc2cccs2)cc1	-4.39%
COCCn1c(C)cc(C(=O)COC(=O)CNC(=O)c2ccco2)c1C	0.463%
Cc1ccc(F)cc1S(=O)(=O)Nc1cccc(C(=O)N2CCCC(C(N)=O)C2)c1 (stereo unspecified)	-5.56%
CCOC(=O)CSC1=C(C#N)C(c2ccco2)C(C(=O)OCc2ccccc2)=C(C)N1 (stereo unspecified)	-2.61%
Cc1ccc(S(=O)(=O)Nc2nc(CN3CCOCC3)nc3sc(C)c(C)c23)cc1	-1.38%
CCOC(=O)c1sc2nc(CSCC(=O)OCc3ccc(C(=O)OC)o3)[nH]c(=O)c2c1C	91.5% (active)
CCCc1nc2ccccc2c(=O)n1NC(=O)c1c(O)c2ccccc2[nH]c1=O	-6.61%
O=C(C1CC(=O)N(C2CCCCC2)C1)N1CCN(c2ccccc2)CC1 (stereo unspecified)	68.2%
Nc1ccccc1/C=N\N=C/c1ccccc1N	-2.8%
COc1ccccc1NC(=O)CC(NCCN(C)C)C(=O)O (stereo unspecified)	-8.47%
C=CCn1c(SCC(=O)NC(=O)Cc2ccccc2)nc2ccccc2c1=O	-2.51%
CC(C)(C)OC(=O)Nc1ccc([C@@H](NC(=O)OC(C)(C)C)C(=O)OC(C)(C)C)cc1	2.09%
CC(C)(C)S(=O)(=O)c1ccccc1-c1noc(-c2ccccc2)c1C(N)=O	-2.96%
COc1ccc(C(=O)NCC(c2ccco2)N2CCc3ccccc32)cc1OC (stereo unspecified)	72.4%
COC(=O)NNC1=CC(=O)CC(C)(C)C1	5.45%
O=C(COC(=O)c1cc(=O)[nH]c2ccccc12)NCc1cccc(Cl)c1	1.99%
O=C(CCNC(=O)c1ccc(Cl)cc1)NC1CCCc2ccccc21 (stereo unspecified)	-6.93%
Cc1ccc(CNC(=O)c2ccc(CS(=O)Cc3cccc(Cl)c3)o2)cc1 (stereo unspecified)	92.3% (active)
COc1ccc2c(c1)cc1n2CCN=C1NN	97.6% (active)

SMILES	inhibition
CCN(CC(=O)Nc1c(F)cccc1F)C(=O)c1ccc(-c2ccccc2)cc1	-12%
O=C(NC1CCCCC1)c1ccc(CNc2c(N3CCOCC3)c(=O)c2=O)cc1	96.3% (active)
COCCN(C(=O)COC(=O)Cc1cccc(OC)c1)c1c(N)n(Cc2ccccc2)c(=O)[nH]c1=O	3.3%
COc1ccccc1NS(=O)(=O)c1ccc(C(=O)N2CCN(c3ccccc3O)CC2)cc1	30.3%
CCOC(=O)c1ccc(-n2c(CCC(=O)O)ccc2-c2ccccc2)cc1	6.43%
Cc1ccc2nnn(Cc3cccc(C(C)(C)C)c3O)c2c1	14.7%
Cc1cc(C)cc(-c2nnc(SCC(=O)NC3CC3)o2)c1	-0.0792%
COc1ccc(NC(=O)COC(=O)c2n[nH]c3ccccc23)c(OC)c1	-2.04%
Cc1ccsc1C(=O)NNC(=O)COc1ccc(Br)cc1	-3.21%
Nc1c(-c2ccccc2)nnn1Cc1ccccc1	-6.35%
CC(OC(=O)c1ccc(Cl)cc1O)C(=O)NCCC1=CCCCC1 (stereo unspecified)	-2.95%
NNC(=O)COc1ccc(C2SCCS2)cc1	89.6% (active)
Cn1c(SCC(=O)Nc2ccc(N3CCOCC3)cc2)nnc1C(F)(F)F	93.8% (active)
S=C(Nc1ccc(Br)cc1Cl)NC1CCN(Cc2ccccc2)CC1	-0.861%
CC1CC(=NNC(=O)C2COc3ccccc3O2)CC(C)(C)C1 (stereo unspecified)	14.3%
CCOc1ccc(CCNC(=O)COC(=O)C2CCN(c3ccc(C(F)(F)F)cn3)CC2)cc1OCC	0.148%
CCOC(=O)CSc1nc2ccc(C)cc2[nH]1	-3.78%
COc1cccc(NC(=O)COc2cccnc2[N+](=O)[O-])c1	-5.23%
C=CCn1c(SCc2csc(C)n2)nc2scc(-c3ccc(C)o3)c2c1=O	16.6%
COC(=O)c1cccc(NC(=O)c2cccc(N3C(=O)CCC3=O)c2)c1	-1.61%
O=C(O)c1cccc(NC(=S)N/N=C/c2c[nH]c3ccccc23)c1	98.2% (active)
COc1ccc(NC(=O)c2cc(-c3ccc(C)cc3)on2)cc1	-7.55%
Cc1cc(C(=O)OCC(=O)N2C(C)CCCC2C)c2ccccc2n1 (stereo unspecified)	-5.22%

SMILES	inhibition
COCCCNC(=O)CC1C[C@H](C(=O)N2CCCCC2)[C@@]2(CCc3ccccc3)c3[nH]c4ccccc4c3CCN2C1=O (stereo partly specified)	-3.65%
COC(=O)c1ccc(CNC(=O)c2ccc(S(=O)(=O)N3CCCCCC3)cc2)cc1	-5.09%
Cc1cc2c(cc1C)NC(c1ccccn1)C1=C(CC(C)(C)CC1=O)N2 (stereo unspecified)	99.2% (active)
COc1ccc(Cl)cc1NS(=O)(=O)c1cccc(C(=O)NC2CCC(O)CC2)c1 (stereo unspecified)	-6.32%
Cc1cccc(CS(=O)(=O)c2ncc(Cl)c(C(=O)Nc3ccc(F)cc3)n2)c1	98.4% (active)
Cc1ccc(CNC(=O)COC(=O)C2CCC2)cc1	2.97%
NC(=O)c1oc2ccccc2c1NC(=O)Cc1ccccc1	-7.38%
CC1=NN(C(=O)c2ccc(Br)cc2)C(O)(c2ccccc2)C1 (stereo unspecified)	82.1% (active)
CC(C)c1ccc(NC(=O)COC(=O)c2ccc(CN3CCCC3=O)cc2)cc1	-43.2%
CCCC[C@@H]1CN=C(N)N1CCc1cc(C(F)(F)F)cc(C(F)(F)F)c1	-42.9%
O=C(CSc1ncnc2sccc12)N1CCN(C(=O)c2cccs2)CC1	3.8%
O=[N+]([O-])c1ccc(N2CCN(CC(O)COc3ccccc3)CC2)cc1 (stereo unspecified)	6.12%
Nc1nnc(SCC(=O)NCC(=O)Nc2ccc(F)c(F)c2F)s1	1.09%
COc1cc(/C=C/C(=O)OCC(=O)Nc2cccc(Oc3ccccc3)c2)ccc1O	-5.43%
CC(=O)C1=C(O)C(=O)N(c2cccnc2)C1c1ccc([N+](=O)[O-])cc1 (stereo unspecified)	36.6%
COc1ccc(Cl)cc1NC(=O)CN(C)C(=O)c1cc2ccccc2cc1OC	-4.22%
O=C(COC(=O)c1cc(S(=O)(=O)N2CCOCC2)ccc1F)NC1CC1	-8.45%
O=C(CSc1nc2ccccc2c(=O)n1Cc1ccc(F)cc1)NCC1CCCO1 (stereo unspecified)	-7.08%
COc1ccc(CNC(=O)C2CCCC2)cc1	-0.518%
CC(C)(C)OC(=O)CNC(=O)c1[nH]cnc1C(=O)N[C@@H](CCCCN)C(=O)OC(C)(C)C	2.52%
O=C(CCSc1ccccc1)N1CCN(c2ccccc2F)CC1	-13.1%
CCOC(=O)Cc1csc(NC(=O)CSc2nc(C)cc(=O)[nH]2)n1	98.7% (active)
